A short description of test [1]: NCI Yeast Anticancer Drug Screen. Data for the rad50 strain (AID 155).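 Note: 0% = growth of vehicle-only cultures of the same strain.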 The settings on record: S. cerevisiae rad50 strain growth inhibition, hits give high values. The procedure, abridged:
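Genetically altered yeast (DNA repair pathway); compound treatment; growth inhibition vs vehicle ctrl.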

Test [2] can be described thus: NCI Yeast Anticancer Drug Screen. Data for the mec2-1 strain (AID 157). The following applies: S. cerevisiae mec2-1 strain, hits give high values. The procedure, abridged: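 Growth inhibition is read against vehicle-treated controls after compound exposure of the mec2-1 yeast strain, which is defective in DNA damage repair or cell cycle control.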
Test [3] in a line: NCI Yeast Anticancer Drug Screen. Data for the sgs1 mgt1 strain (AID 161).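 Note: 0% = growth of cultures given vehicle only.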 The following applies: S. cerevisiae sgs1 mgt1 strain, hits give high values. The procedure, abridged: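 Growth of a repair-deficient yeast mutant was monitored after compound treatment and expressed as inhibition relative to vehicle-treated cultures.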
Test [4] in a line: NCI Yeast Anticancer Drug Screen. Data for the cln2 rad14 strain (AID 165).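 Note: 0% = growth equal to vehicle treated cultures.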 The settings on record: S. cerevisiae cln2 rad14 strain, hits give high values. The procedure, abridged:
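Growth inhibition, relative to vehicle-treated controls, is the read-out. The test organism is a yeast strain with defined genetic alterations, cln2 rad14.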

Test [5] in a line: NCI Yeast Anticancer Drug Screen. Data for the bub3 strain (AID 167). The settings on record: S. cerevisiae bub3 mutant strain, hits give high values. Summed up: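 Yeast carrying a defined mutation is treated with each compound, and growth is compared with that of vehicle-exposed cells to give inhibition.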
The nature of test [6]: NCI Yeast Anticancer Drug Screen. Data for the mlh1 rad18 strain (AID 175). The following applies: S. cerevisiae mlh1 rad18 strain growth inhibition, hits give high values. The procedure, abridged:
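Cells of a genetically altered yeast strain, deficient in DNA damage repair, were treated with compound. Their growth was then compared with that of vehicle-treated cultures to give inhibition.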

Where [7] appears, read: at 5.0 µM (retest, dose inferred, filed as 0.5).
Setting [8] is: at 50.0 µM (retest, dose inferred, filed as 5.0).

About 79,000 compounds went through this panel and 15% of them were active in at least one assay; those are over-represented in the sample as a whole. A number with no mark means an inactive call. Active and inactive are the calls of the source. Cut-off read from the data, not from the text of the source: active = growth inhibition above about 70%; inactive = the rest.

For `CCCc1cc(=O)oc2c3c(c4c(c12)OC(C)(C)C=C4)O[C@@H](C)[C@H](C)[C@H]3O`, the growth inhibition in test [1] (setting [7]) was -1%; in test [1] (setting [8]), 91% (active); in test [1] (at 50.0 µM) it was 96.7% (active); in test [2] (setting [7]) it was 0%; in test [2] (setting [8]), 94% (active); in test [2] (at 50.0 µM), 94.8% (active). Also, the growth inhibition is 11% in test [3] (setting [7]); 95% (active) in test [3] (setting [8]); 51.8% in test [3] (at 50.0 µM); 2% in test [4] (setting [7]); 93% (active) in test [4] (setting [8]); 92.4% (active) in test [4] (at 50.0 µM). The growth inhibition was -2% in test [5] (setting [7]); 94% (active) in test [5] (setting [8]); 96.5% (active) in test [5] (at 50.0 µM); 1% in test [6] (setting [7]); 93% (active) in test [6] (setting [8]); 95.1% (active) in test [6] (at 50.0 µM).
As to `Cc1c(C#N)c(N)nc2c(C(N)=O)nsc12`, the growth inhibition was -2% in test [1] (setting [7]); -13% in test [1] (setting [8]); 13.2% in test [1] (at 50.0 µM); -2% in test [2] (setting [7]); -8% in test [2] (setting [8]); 8.75% in test [2] (at 50.0 µM). Also, the growth inhibition is -3% in test [3] (setting [7]); -9% in test [3] (setting [8]); 10.7% in test [3] (at 50.0 µM); -2% in test [4] (setting [7]); -18% in test [4] (setting [8]); 53.6% in test [4] (at 50.0 µM). Moreover, the growth inhibition in test [5] (setting [7]) was 9%; in test [5] (setting [8]), 16%; in test [5] (at 50.0 µM), -8.4%; in test [6] (setting [7]), -1%; in test [6] (setting [8]) it was -11%; in test [6] (at 50.0 µM) it was 26.2%.
Take `CNC(=O)OC(C)CN1c2ccccc2Sc2ccccc21` (stereo not given): the growth inhibition in test [1] (setting [7]) was -10%; in test [1] (setting [8]), 97% (active); in test [1] (at 50.0 µM) it was 90.2% (active); in test [2] (setting [7]), -21%; in test [2] (setting [8]) it was 98% (active); in test [2] (at 50.0 µM) it was 92.2% (active). For the same compound, the growth inhibition in test [3] (setting [7]) was 5%; in test [3] (setting [8]), 96% (active); in test [3] (at 50.0 µM), 93.1% (active); in test [4] (setting [7]) it was -1%; in test [4] (setting [8]), 93% (active); in test [4] (at 50.0 µM), 90.3% (active). For the same compound, the growth inhibition in test [5] (setting [7]) was 1%; in test [5] (setting [8]), 98% (active); in test [5] (at 50.0 µM), 91.7% (active); in test [6] (setting [7]) it was -11%; in test [6] (setting [8]), 98% (active); in test [6] (at 50.0 µM), 91.4% (active).
Consider `COC(=O)C(C#N)=C(SC)SC`, for which the growth inhibition was 7% in test [1] (setting [7]); 99% (active) in test [1] (setting [8]); 99.3% (active) in test [1] (at 50.0 µM); 4% in test [2] (setting [7]); 99% (active) in test [2] (setting [8]); 98.2% (active) in test [2] (at 50.0 µM). Moreover, the growth inhibition in test [3] (setting [7]) is 17%; in test [3] (setting [8]), 99% (active); in test [3] (at 50.0 µM), 99.5% (active); in test [4] (setting [7]) it was -3%; in test [4] (setting [8]), 98% (active); in test [4] (at 50.0 µM) it was 95.2% (active). Moreover, the growth inhibition in test [5] (setting [7]) was 1%; in test [5] (setting [8]) it was 99% (active); in test [5] (at 50.0 µM), 98.9% (active); in test [6] (setting [7]), 41%; in test [6] (setting [8]), 99% (active); in test [6] (at 50.0 µM), 99.1% (active).
Regarding `COc1ccccc1NC(=O)CC(=O)N1N=C(C)C(N=Nc2ccc(C(=O)O)cc2)C1=O` (stereo not given), the growth inhibition in test [1] (setting [7]) is 2%; in test [1] (setting [8]), -1%; in test [1] (at 50.0 µM), 0%; in test [2] (setting [7]) it was 0%; in test [2] (setting [8]), -2%; in test [2] (at 50.0 µM) it was -4%. Further, the growth inhibition in test [3] (setting [7]) is -4%; in test [3] (setting [8]) it was -20%; in test [3] (at 50.0 µM), 2.65%; in test [4] (setting [7]), -2%; in test [4] (setting [8]), 7%; in test [4] (at 50.0 µM), 27.9%. Besides, the growth inhibition in test [5] (setting [7]) was 1%; in test [5] (setting [8]), 16%; in test [5] (at 50.0 µM) it was -1.05%; in test [6] (setting [7]), 1%; in test [6] (setting [8]), 1%; in test [6] (at 50.0 µM) it was 2.3%.
With `Cc1c(CC=C(c2ccccc2)c2ccccc2)cccc1C[N+](C)(C)C`, the growth inhibition in test [1] (setting [7]) was 95% (active); in test [1] (setting [8]), 73% (active); in test [1] (at 50.0 µM), 90.7% (active); in test [2] (setting [7]) it was 78% (active); in test [2] (setting [8]) it was 34%; in test [2] (at 50.0 µM), 62.8%. The growth inhibition in test [3] (setting [7]) was 99% (active); in test [3] (setting [8]) it was 98% (active); in test [3] (at 50.0 µM) it was 99% (active); in test [4] (setting [7]) it was 2%; in test [4] (setting [8]) it was 61%; in test [4] (at 50.0 µM), 48.1%. Further, the growth inhibition was 25% in test [5] (setting [7]); 72% (active) in test [5] (setting [8]); 80.2% (active) in test [5] (at 50.0 µM); 95% (active) in test [6] (setting [7]); 98% (active) in test [6] (setting [8]); 98.2% (active) in test [6] (at 50.0 µM).
As to `O=Nc1c(-c2cccc([N+](=O)[O-])c2)nc2cnccn12`, the growth inhibition was 39% in test [1] (setting [7]); 99% (active) in test [1] (setting [8]); 97.7% (active) in test [1] (at 50.0 µM); 24% in test [2] (setting [7]); 99% (active) in test [2] (setting [8]); 98.5% (active) in test [2] (at 50.0 µM). The growth inhibition is 54% in test [3] (setting [7]); 99% (active) in test [3] (setting [8]); 95.7% (active) in test [3] (at 50.0 µM); 23% in test [4] (setting [7]); 99% (active) in test [4] (setting [8]); 99.3% (active) in test [4] (at 50.0 µM). Also, the growth inhibition is 4% in test [5] (setting [7]); 99% (active) in test [5] (setting [8]); 99.7% (active) in test [5] (at 50.0 µM); 58% in test [6] (setting [7]); 99% (active) in test [6] (setting [8]); 97.5% (active) in test [6] (at 50.0 µM).
Turning to `N=C(N)c1ccc(N=Nc2cc(/C=C/c3ccccc3)ccc2O)cc1`, the growth inhibition is 24% in test [1] (setting [7]); 98% (active) in test [1] (setting [8]); 97.7% (active) in test [1] (at 50.0 µM); 2% in test [2] (setting [7]); 99% (active) in test [2] (setting [8]); 99% (active) in test [2] (at 50.0 µM). Moreover, the growth inhibition in test [3] (setting [7]) is 24%; in test [3] (setting [8]), 98% (active); in test [3] (at 50.0 µM) it was 98.5% (active); in test [4] (setting [7]), 3%; in test [4] (setting [8]), 98% (active); in test [4] (at 50.0 µM), 98.3% (active). In addition, the growth inhibition was 2% in test [5] (setting [7]); 98% (active) in test [5] (setting [8]); 98% (active) in test [5] (at 50.0 µM); 7% in test [6] (setting [7]); 98% (active) in test [6] (setting [8]); 98.8% (active) in test [6] (at 50.0 µM).
`CC12CCCC1C1CC=C3CC(OC=O)CCC3(C)C1CC2` (stereo not given): the growth inhibition in test [1] (setting [7]) was 1%; in test [1] (setting [8]) it was 4%; in test [1] (at 50.0 µM), 13.4%; in test [2] (setting [7]), 10%; in test [2] (setting [8]), 3%; in test [2] (at 50.0 µM), 1.5%. In addition, the growth inhibition in test [3] (setting [7]) is 0%; in test [3] (setting [8]) it was 25%; in test [3] (at 50.0 µM) it was 40.9%; in test [4] (setting [7]), -37%; in test [4] (setting [8]), -5%; in test [4] (at 50.0 µM) it was 38.8%. The growth inhibition in test [5] (setting [7]) is -8%; in test [5] (setting [8]) it was 44%; in test [5] (at 50.0 µM), -13.4%; in test [6] (setting [7]), -1%; in test [6] (setting [8]), -2%; in test [6] (at 50.0 µM), -12.3%.
On to `CC1=CC2C(O)(CC(CO)=CC3C4C(C)(C)C4(OC(=O)c4ccccc4)C(OC(=O)c4ccccc4)C(C)C32O)C1=O` (stereo not given), for which the growth inhibition in test [1] (setting [7]) was 95% (active); in test [1] (setting [8]), 96% (active); in test [1] (at 50.0 µM), 90.3% (active); in test [2] (setting [7]) it was 96% (active); in test [2] (setting [8]) it was 98% (active); in test [2] (at 50.0 µM), 91.7% (active). The growth inhibition in test [3] (setting [7]) is 96% (active); in test [3] (setting [8]), 97% (active); in test [3] (at 50.0 µM), 92% (active); in test [4] (setting [7]) it was 73% (active); in test [4] (setting [8]), 97% (active); in test [4] (at 50.0 µM), 88.3% (active). The growth inhibition in test [5] (setting [7]) was 95% (active); in test [5] (setting [8]), 96% (active); in test [5] (at 50.0 µM), 89.2% (active); in test [6] (setting [7]) it was 97% (active); in test [6] (setting [8]), 97% (active); in test [6] (at 50.0 µM), 88.6% (active).

The values are drawn from PubChem BioAssay (NCI).
